Results filed as inconclusive are left out. Calls of active or inactive are those of the source. Calls follow the shape of the dose curve; as a rule, active = well fitted inhibition curve with a large enough effect; inconclusive = small, poorly fitted or top-dose-only effect; inactive = flat fitted curve, though single readings scatter.
What was measured:
Test in all cases: qHTS profiling for inhibitors of Plasmodium falciparum proliferation (AID 504749); also: nearly all actives have a fitted effect of over 60% in size
[1] = system: CP262; details: P. falciparum in erythrocytes, SYBR Green DNA, 72 h; series mostly up to 12.8 µM
Procedure, shortened: (§1)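 P. falciparum-infected erythrocytes (0.3% parasitemia, 2.5% hematocrit) incubated with compound 72 h at 37 C, 5% CO2. Parasite DNA detected by SYBR Green after lysis, overnight at room temperature; normalised to 0.29 uM artemisinin and DMSO.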

[2] = system: CP265; details: P. falciparum in erythrocytes, SYBR Green DNA, 72 h; series mostly up to 12.8 µM
Procedure, shortened: as §1

[3] = system: CP266; details: P. falciparum in erythrocytes, SYBR Green DNA, 72 h; series mostly up to 28.7 µM
Procedure, shortened: as §1

[4] = system: CP268; details: P. falciparum in erythrocytes, SYBR Green DNA, 72 h; series mostly up to 12.8 µM
Procedure, shortened: as §1

[5] = system: CP269; details: P. falciparum in erythrocytes, SYBR Green DNA, 72 h; series mostly up to 12.8 µM
Procedure, shortened: as §1

[6] = system: CP286; details: P. falciparum in erythrocytes, SYBR Green DNA, 72 h; series mostly up to 12.8 µM
Procedure, shortened: as §1

[7] = system: CP291; details: P. falciparum in erythrocytes, SYBR Green DNA, 72 h; series mostly up to 12.8 µM
Procedure, shortened: as §1

[8] = system: CP297; details: P. falciparum in erythrocytes, SYBR Green DNA, 72 h; series mostly up to 12.8 µM
Procedure, shortened: as §1

[9] = system: CP305; details: P. falciparum in erythrocytes, SYBR Green DNA, 72 h; series mostly up to 12.8 µM
Procedure, shortened: as §1

[10] = system: CP315; details: P. falciparum in erythrocytes, SYBR Green DNA, 72 h; series mostly up to 12.8 µM
Procedure, shortened: as §1

[11] = system: CP325; details: P. falciparum in erythrocytes, SYBR Green DNA, 72 h; series mostly up to 12.8 µM
Procedure, shortened: as §1

[12] = system: CP329; details: P. falciparum in erythrocytes, SYBR Green DNA, 72 h; series mostly up to 12.8 µM
Procedure, shortened: as §1

[13] = system: CP335; details: P. falciparum in erythrocytes, SYBR Green DNA, 72 h; series mostly up to 12.8 µM
Procedure, shortened: as §1

[14] = system: DFO2036; details: P. falciparum in erythrocytes, SYBR Green DNA, 72 h; series mostly up to 12.8 µM
Procedure, shortened: as §1

[15] = system: DIV17; details: P. falciparum in erythrocytes, SYBR Green DNA, 72 h; series mostly up to 12.8 µM
Procedure, shortened: as §1

[16] = system: DIV30; details: P. falciparum in erythrocytes, SYBR Green DNA, 72 h; series mostly up to 12.8 µM
Procedure, shortened: as §1

[17] = system: Dd2; details: P. falciparum in erythrocytes, SYBR Green DNA, 72 h; series mostly up to 12.8 µM
Procedure, shortened: as §1

[18] = system: ECU; details: P. falciparum in erythrocytes, SYBR Green DNA, 72 h; series mostly up to 12.8 µM
Procedure, shortened: as §1

[19] = system: FAB9; details: P. falciparum in erythrocytes, SYBR Green DNA, 72 h; series mostly up to 12.8 µM
Procedure, shortened: as §1

[20] = system: GB4; details: P. falciparum in erythrocytes, SYBR Green DNA, 72 h; series mostly up to 12.8 µM
Procedure, shortened: as §1

[21] = system: HB3; details: P. falciparum in erythrocytes, SYBR Green DNA, 72 h; series mostly up to 12.8 µM
Procedure, shortened: as §1

[22] = system: ICS; details: P. falciparum in erythrocytes, SYBR Green DNA, 72 h; series mostly up to 12.8 µM
Procedure, shortened: as §1

[23] = system: JCK; details: P. falciparum in erythrocytes, SYBR Green DNA, 72 h; series mostly up to 12.8 µM
Procedure, shortened: as §1

[24] = system: N140; details: P. falciparum in erythrocytes, SYBR Green DNA, 72 h; series mostly up to 12.8 µM
Procedure, shortened: as §1

[25] = system: P93_24; details: P. falciparum in erythrocytes, SYBR Green DNA, 72 h; series mostly up to 12.8 µM
Procedure, shortened: as §1

[26] = system: P94_40; details: P. falciparum in erythrocytes, SYBR Green DNA, 72 h; series mostly up to 12.8 µM
Procedure, shortened: as §1

[27] = system: PAD; details: P. falciparum in erythrocytes, SYBR Green DNA, 72 h; series mostly up to 12.8 µM
Procedure, shortened: as §1

[28] = system: PC15; details: P. falciparum in erythrocytes, SYBR Green DNA, 72 h; series mostly up to 12.8 µM
Procedure, shortened: as §1

[29] = system: PC26; details: P. falciparum in erythrocytes, SYBR Green DNA, 72 h; series mostly up to 12.8 µM
Procedure, shortened: as §1

[30] = system: PC49; details: P. falciparum in erythrocytes, SYBR Green DNA, 72 h; series mostly up to 12.8 µM
Procedure, shortened: as §1

[31] = system: SC27B; details: P. falciparum in erythrocytes, SYBR Green DNA, 72 h; series mostly up to 12.8 µM
Procedure, shortened: as §1

[32] = system: TAB109; details: P. falciparum in erythrocytes, SYBR Green DNA, 72 h; series mostly up to 12.8 µM
Procedure, shortened: as §1

[33] = system: TAB113; details: P. falciparum in erythrocytes, SYBR Green DNA, 72 h; series mostly up to 12.8 µM
Procedure, shortened: as §1

[34] = system: TAB165; details: P. falciparum in erythrocytes, SYBR Green DNA, 72 h; series mostly up to 12.8 µM
Procedure, shortened: as §1

Measured: Potency

CO/N=C(/C(=O)NC1C(=O)N2C(C(=O)O)=C(CSc3nc(=O)c(O)nn3C)CSC12)c1csc(N)n1 (centres undefined)
inactive: [1] | [2] | [3] | [4] | [5] | [6] | [7] | [8] | [9] | [10] | [11] | [12] | [13] | [14] | [15] | [16] | [17] | [18] | [19] | [20] | [21] | [22] | [23] | [24] | [25] | [26] | [27] | [28] | [29] | [30] | [31] | [32] | [33] | [34]

— PubChem BioAssay (NCATS)
